The whole screen tested about 59,000 compounds, of which about 6,500 (11%) were called active. Roughly 15% stayed inconclusive and do not appear here. This is one part of a sample in which actives are shown more often than they occur. No stated cut-off is given here; in the data, active means max dye-equivalent concentration above about 10 nM; inconclusive means mostly about 1.1 nM to 9.6 nM; inactive means weaker than that.
Test: qHTS Assay for Spectroscopic Profiling in A350 Spectral Region
Conditions: Compound autofluorescence, 340/450 nm, Alexa 350 dye-equivalents; active compounds read high

Max dye-equivalent concentration, inactive:
Cc1noc(C)c1-c1nccc(N2CCOCC2)n1
Cc1ccc(-c2csc3nnc(SCC(=O)NCc4ccco4)n23)cc1
Cc1ccc(C)c(NC(=O)C2CCCN2C(=O)OC(C)(C)C)c1 (stereo unspecified)
N#Cc1ccc(CN2CCCC3(CCN(C(=O)c4ccco4)CC3)C2)cc1
Cc1cc(C)c2cc(CN(Cc3cccs3)Cc3nnnn3CC3CCCO3)c(=O)[nH]c2c1 (stereo unspecified)
O=C1c2ccccc2C(=O)N1CCCSc1ccccc1
Cc1cc(NC(=O)c2cnn3cccnc23)n(-c2ccccc2)n1
O=C(NCc1ccccn1)c1c(O)c2c([nH]c1=O)CCCC2
COc1cccc(-c2cc(NCCc3c[nH]c4ccc(OC)cc34)ncn2)c1
CC(C)(C)c1ccc(C(=O)CSc2ncn[nH]2)cc1
COc1ccc(S(=O)(=O)N2CCCC2)c(C)c1C
CC(C)(C)n1nnnc1C(c1cccs1)N(Cc1cccnc1)CC1CCCO1 (stereo unspecified)
CSc1nc(N)c(C#N)c(-c2ccccc2Cl)c1C#N
O=C(CSc1nc(-c2ccco2)cc(C(F)(F)F)n1)N1CCc2ccccc2C1
O=C(c1cc(C(F)(F)F)cc(C(F)(F)F)c1)N1CCC2(CCCN(Cc3ccncc3)C2)CC1
Cc1cc(C)c(C#N)c(SCS(=O)c2ccc(C(C)(C)C)cc2)n1 (stereo unspecified)
COc1cc2[nH]c(=S)n(CCN3CCCCC3C)c(=O)c2cc1OC (stereo unspecified)
Cc1ccc(C2(c3ccc(C)cc3)NC(=O)N(Cc3c(C)noc3C)C2=O)cc1
CC(=O)Nc1ccc(NC(=O)CN2CCCC(C)C2)c(Cl)c1 (stereo unspecified)
COc1ccc(C(=O)N2CCC3(CC2)CCN(c2ccccn2)CC3)cc1
FC(F)(F)c1cccc(Nc2ncnc3ccccc23)c1
Cc1c(-c2nn(C)c(=O)c3ccccc23)oc2ccc(F)cc2c1=O
O=C(NCc1ccccn1)Nc1ccc(F)cc1
c1ccc(CSCCc2ccncc2)cc1
CN1CCN(c2ncncc2-c2ccc(C(=O)N(C)C)cc2)CC1
CCN(CC)P(=O)(/C(Cl)=C\Nc1c(C)n(C)n(-c2ccccc2)c1=O)N(CC)CC
O=C(Nc1cccc2c1CCCC2)C1CCN(C(=O)NC2CCCCC2)CC1
Cc1cc(C(=O)OCC(=O)c2c(N)n(C)c(=O)n(C)c2=O)c(C)o1
O=C(CSc1nnc(-c2ccncc2)n1C1CCCCC1)Nc1ccccc1
CCOC(=O)CN(C)Cc1c[nH]c2ccccc12
CCc1nc(C)cn1S(=O)(=O)c1cc(OC)c(C)cc1C
O=S(=O)(CCc1nc2ccccc2o1)c1ccc(Cl)cc1
CSCCC(NC(=O)C1CCC(C)CC1)C(=O)NCc1ccco1 (stereo unspecified)
O=C(NCCCNC(=O)NC1CCCCC1)NC1CCCCC1
O=C(Nc1cccc(OCC(=O)N2CCOCC2)c1)C1CCCCC1
C=CCn1c(COc2ccccc2C)nnc1SCC(=O)O
O=C(O)c1ccc(C(=O)c2ccccc2C(=O)O)cc1C(=O)O
CC(=O)N1CCC2(CCCN(Cc3ccccc3)C2)CC1
Cc1ccc(CN2C(=O)CCC2C(=O)NCCCN2CCCCC2C)cc1 (stereo unspecified)
COc1ccc2c(c1OC)C(=O)N(c1ncn[nH]1)C2
N#Cc1ccc(CSc2nnc(-c3ccccn3)n2-c2ccc(Cl)cc2)cc1
Cc1nc(NC(=O)CCC(=O)O)sc1C(=O)N(C)C
CCCCCn1c(SCCC(C)C)nc2c1c(=O)[nH]c(=O)n2C
CCOc1ccc(CNC(=O)C2CCC(=O)N2C2CCCC2)cc1OC (stereo unspecified)
CSCCC(NS(=O)(=O)/C=C/c1ccccc1)C(=O)N1CCC(C)CC1 (stereo unspecified)
CCN(c1ccccc1)S(=O)(=O)c1cccc(C(=O)O)c1
Cc1cc(C)c(C(=O)CN2C(=O)CCC2=O)cc1C
O=S(=O)(c1cccs1)N1CCc2ccccc2C1
CCOc1ccccc1NC(=O)CCc1ccc(C)o1
CN(C)CCSS(=O)(=O)O
CC(C)NS(=O)(=O)c1ccc(CCC(=O)N2CCOCC2)cc1
CCN(Cc1ccncc1)C(=O)c1cccc(S(=O)(=O)N2CCOCC2)c1
COc1ccc(N(CC(=O)NC(C)(C)C)C(=O)c2ccco2)cc1
CC(C)OC(=O)C(C#N)c1nc2ccccc2nc1N1CCN(Cc2ccccc2)CC1 (stereo unspecified)
COc1ccc(CCNS(=O)(=O)c2ccc(F)cc2)cc1OC
O=C(c1cccc2ccccc12)N1CCN(c2ccccc2F)CC1

Max dye-equivalent concentration, active:
COc1ccc2nc(NC3=NCN(CC4CCCO4)CN3)nc(C)c2c1 (stereo unspecified) 82 nM
CCOC(=O)N1CCN(C(=O)C2CCN(c3ncnc4c3sc3cccc(F)c34)CC2)CC1 18 nM
CS(=O)(=O)N(Cc1nc2sc3c(c2c(=O)[nH]1)CCCC3)C1CCCCC1 44 nM
COc1ccc(CCN2C(=O)c3[nH]nc(-c4ccccc4O)c3C2c2ccc(C)cc2)cc1OC (stereo unspecified) 140 nM
Cc1cnc(CNc2cc(-c3c(C)noc3C)ncn2)cn1 22 nM
OCCCN1c2ccccc2Nc2nnc(-c3ccccc3)cc21 110 nM
O=c1[nH]c(-c2ccccc2)c(-c2ccccc2)[nH]1 14 nM
CC(NCCO)C(=O)C12CC3CC(CC(C3)C1)C2 (stereo unspecified) 43 nM
COc1ccc(S(=O)(=O)N2CCOCC2)cc1C(=O)Nc1nc2ccccc2s1 26 nM
Cc1noc(C)c1C(=O)OCC(=O)/C=C1\N(C)c2ccccc2C1(C)C 210 nM
COc1ccc(-c2c3c(=O)n(C)c(=O)n(C)c3cn2-c2cccc(OC)c2)cc1 14 nM
c1cncc(CNc2ccnc(-c3ccc4c(c3)OCO4)n2)c1 15 nM
COc1ccc2[nH]c3ccc(OC)cc3c2c1 150 nM
COc1ccc(OC)c(C(=O)CSc2nnc(-c3cccs3)o2)c1 150 nM
CCNCc1cc2cc(C)ccc2[nH]c1=O 53 nM
